In PubChem BioAssay (Tox21):
A number with no mark means an inactive call. Results filed as inconclusive are left out. Entries that show only a call come without a potency. Active and inactive are the calls of the source. Unless noted, the call rests on the fitted dose curve; in most records, active means well fitted curve in the direction sought with a large enough effect in the repeat runs; inconclusive means weak or mixed curves; inactive means no such curve, though single readings can be large; an effect the other way counts as inactive or inconclusive.

How the values were obtained:
[1] = target: Thyrotropin receptor (Homo sapiens) (UniProt P16473); experiment: qHTS assay to identify small molecule antagonists of the thyroid stimulating hormone receptor (TSHR) signaling pathway (AID 1259385; calls by dose curve; further: nearly all actives have a fitted effect of over 20% in size; further: potency means the concentration at half of the fitted maximal effect)
Summary of the method: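 TSHR-HEK293 cells (800/well) plated 18 h, then compounds with Ro20-1724 and TSH at 1.5 ng/mL final, 30 min at room temperature. cAMP quantified by HTRF (cAMP-d2/anti-cAMP-cryptate, 1 h); 15 concentrations in triplicate.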

[2] = qHTS assay to identify small molecule agonists of the estrogen receptor alpha (ER-alpha) signaling pathway in the presence of an antagonist - cell viability counter screen (AID 1259386);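 further: series mostly up to about 92 µM; cells exposed to compounds for 22 h at 37 °C before the viability read; nearly all actives have a fitted effect of over 30% in size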
Summary of the method: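 Fluorescent CellTiter-Fluor viability signal from VM7Luc4E2 cells, with the reagent added during the final hour of a 22hr compound exposure at 37C in the presence of 10.0nM ICI-182,780.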

[3] = target: Progesterone receptor (Homo sapiens) (UniProt P06401); experiment: qHTS assay to identify small molecule agonists of the progesterone receptor (PR) signaling pathway (AID 1346784; calls by dose curve; further: nearly all actives have a fitted effect of over 30% in size)
Summary of the method: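 Beta-lactamase reporter read-out: after 16 hr compound treatment at 37C and a further 2 hr at room temperature with LiveBLAzer B/G FRET substrate, fluorescence was measured in PR-UAS-bla HEK 293T cells grown in 2% charcoal-stripped serum.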

[4] = target: Progesterone receptor (Homo sapiens) (UniProt P06401); experiment: qHTS assay to identify small molecule antagonists of the progesterone receptor (PR) signaling pathway (AID 1346795; active means well fitted inhibition curve with a large enough effect in the signal ratio in the repeat runs, not every such curve was filed as active; the % refers to the signal ratio)
Summary of the method: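 Read-out is fluorescence from the LiveBLAzer B/G FRET substrate, cleaved by a UAS-controlled beta-lactamase in PR-UAS-bla HEK293T cells after 16 hr exposure to compound plus 1 nM promegestone (final), followed by 2 hr at room temperature.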

[5] = qHTS assay to identify small molecule agonists of the progesterone receptor (PR) signaling pathway - cell viability counter screen (AID 1346799; calls by dose curve; further: nearly all actives have a fitted effect of over 45% in size; further: potency means the concentration at half of the fitted maximal effect)
Summary of the method: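 Luminescence from CellTiter-Glo, added after the beta-lactamase FRET read in the same wells, gave cytotoxicity in PR-UAS-bla HEK293T cells treated with compounds for 16 hr at 37C.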

[6] = qHTS assay to identify small molecule antagonists of the TGF-beta/Smad signaling pathway - cell viability counter screen (AID 1346824); further: nearly all actives have a fitted effect of over 50% in size
Summary of the method: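 SBE-bla HEK 293T cells, incubated overnight, then compound plus 0.25 ng/mL TGF-beta1 (stock added) for 5 hr at 37 C. Viability was read in the same wells by CellTiter-Glo luminescence after 30 min at room temperature.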

[7] = qHTS assay to identify small molecule agonists of the TGF-beta/Smad signaling pathway - cell viability counter screen (AID 1346829); further: top concentration of the series differs between compounds; nearly all actives have a fitted effect of over 45% in size
Summary of the method: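 Tox21 qHTS format: SBE-bla HEK 293T cells treated with DMSO-dissolved compounds for 5 hr; CellTiter-Glo luminescence after 30 min at room temperature.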

[8] = target: Thyrotropin-releasing hormone receptor (Homo sapiens) (UniProt P34981); experiment: qHTS assay to identify small molecule agonists of the thyrotropin-releasing hormone receptor (TRHR) signaling pathway (AID 1346891; calls by dose curve; further: series mostly up to about 58 µM)
Summary of the method: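 Intracellular calcium rise, read as fluorescence every second for 3 min, served as the agonist signal in dye-loaded HEK293 cells expressing TRHR; each compound ran at 15 concentrations in triplicate.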

[9] = Human pregnane X receptor (PXR) small molecule agonists, qHTS cell viability counter screen (AID 1346977); further: nearly all actives have a fitted effect of over 50% in size
Summary of the method: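 PXR-Luc HepG2, 2,000 cells/well, 5% charcoal-stripped FBS; 5hr settle; cpd 24hr, 37C/5% CO2; CellTiter-Fluor at 23hr, read 1hr later (fluorescence).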

[10] = Caspase-3/7 induction in HepG2 cells by small molecules, qHTS assay (AID 1346978); further: nearly all actives have a fitted effect of over 15% in size
Summary of the method: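 Wild-type HepG2 cells, 2,000/well, settled 5 hr at 37 C and 5% CO2, then compound-treated for 17 hr; caspase-3/7 activity read by luminescent Caspase-Glo 3/7 after 30 min at room temperature.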

[11] = Caspase-3/7 induction in CHO-K1 cells by small molecules, qHTS cell viability counter screen (AID 1346979); further: nearly all actives have a fitted effect of over 35% in size
Summary of the method: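 Cells (CHO-K1, wild type) are plated at 1,500 per well and incubated 5hr. Test compounds in DMSO are then pinned in, followed by 16hr at 37C and 5% CO2. Viability is read by CellTiter-Fluor fluorescence after 1hr.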

[12] = Caspase-3/7 induction in CHO-K1 cells by small molecules, qHTS assay (AID 1346980); further: nearly all actives have a fitted effect of over 15% in size
Summary of the method: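 Wild-type CHO-K1 cells exposed to compounds for 17hr at 37 C, 5% CO2. Caspase-3/7 activity then measured by Caspase-Glo 3/7 luminescence after 30min at room temperature.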

[13] = Caspase-3/7 induction in HepG2 cells by small molecules, qHTS cell viability counter screen (AID 1346981); further: series mostly up to about 92 µM; nearly all actives have a fitted effect of over 30% in size
Summary of the method: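 Counter screen for cytotoxicity: HepG2 exposed 16 hr to compounds, then CellTiter-Fluor viability signal (fluorescence, 1 hr reagent incubation).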

[14] = target: Nuclear receptor subfamily 1 group I member 2 (Homo sapiens) (UniProt O75469); experiment: Human pregnane X receptor (PXR) small molecule agonists, qHTS assay (AID 1346982); further: nearly all actives have a fitted effect of over 35% in size; further: potency means the concentration at half of the fitted maximal effect
Summary of the method: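 Luminescence (ONE-Glo, 30 min RT) after 24 hr compound exposure of PXR-Luc HepG2 cells; cells rested 5 hr post-plating in 5% charcoal-stripped FBS medium.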

[15] = qHTS assay to identify small molecule antagonists of the progesterone receptor (PR) signaling pathway - cell viability counter screen (AID 1346798); further: nearly all actives have a fitted effect of over 50% in size; further: potency means the concentration at half of the fitted maximal effect
Summary of the method: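 HEK293T PR-UAS-bla, 2% charcoal-stripped FBS; 4 hr pre-plate; cpd + R5020, 16 h 37C; LiveBLAzer read first; then CellTiter-Glo 30 min RT, luminescence.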

[16] = qHTS assay to identify small molecule agonists of the TGF-beta/Smad signaling pathway (AID 1346859; active means well fitted activation curve with a large enough effect in the signal ratio in the repeat runs, not every such curve was filed as active; the % refers to the signal ratio; further: series mostly up to about 77 µM)
Summary of the method: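 SBE-bla HEK 293T, 4,000 cells/well, plated o/n; cpd in DMSO, 5 hr, 37 C/5% CO2; B/G FRET substrate 2 hr RT; ex 405, em 460/530 nm.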

[17] = target: Thyrotropin-releasing hormone receptor (Homo sapiens) (UniProt P34981); experiment: qHTS assay to identify small molecule antagonists of the thyrotropin-releasing hormone receptor (TRHR) signaling pathway (AID 1346877; active means well fitted inhibition curve with a large enough effect in the repeat runs, not every such curve was filed as active; further: series mostly up to about 51 µM)
Summary of the method: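 In this cell-based calcium flux format, HEK293 cells expressing TRHR received test compound for 5 min before the agonist TRH (1 nM final). Dye loading lasted 2 h at 37 °C.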

[18] = target: Nuclear receptor subfamily 1 group I member 2 (Rattus norvegicus) (UniProt Q9R1A7); experiment: Rat pregnane X receptor (rPXR) activation by small molecules, qHTS assay (AID 1346983); conditions: rPXR luciferase reporter cells, One-Glo luminescence, 24 h; max activation: active compounds read high; further: nearly all actives have a fitted effect of over 20% in size
Summary of the method: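 Cell-based rPXR activation assay: rPXR cells, 2,000 per well, rested 5hr at 37 C, then exposed to compounds in DMSO for 24 hr at 37 C. Luciferase activity read by One-Glo luminescence after 30 min at room temperature.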

[19] = target: Nuclear receptor subfamily 1 group I member 2 (Homo sapiens) (UniProt O75469); experiment: CYP3A4 induction through human pregnane X receptor (PXR) by small molecules, qHTS assay (AID 1346984); further: nearly all actives have a fitted effect of over 40% in size
Summary of the method: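 DPX-2 reporter cells; 24h cpd, 37C; Luciferin-IPA 3uM final x3h; One-Glo 30 min RT; lumi read.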

[20] = target: Nuclear receptor subfamily 1 group I member 2 (Homo sapiens) (UniProt O75469); experiment: Human pregnane X receptor (PXR) activation by small molecules, qHTS assay (AID 1346985); further: nearly all actives have a fitted effect of over 40% in size
Summary of the method: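 DPX-2 cells (HepG2 co-transfected with a PXR response element and a CYP3A4-promoter luciferase construct) were seeded at 2,000 per well, rested 5 hr at 37C, then exposed to DMSO-dissolved compounds for 24 hr. Activation was read as luciferase luminescence.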

Progesterone receptor (Homo sapiens), sequence (P06401 whole entry, looked up): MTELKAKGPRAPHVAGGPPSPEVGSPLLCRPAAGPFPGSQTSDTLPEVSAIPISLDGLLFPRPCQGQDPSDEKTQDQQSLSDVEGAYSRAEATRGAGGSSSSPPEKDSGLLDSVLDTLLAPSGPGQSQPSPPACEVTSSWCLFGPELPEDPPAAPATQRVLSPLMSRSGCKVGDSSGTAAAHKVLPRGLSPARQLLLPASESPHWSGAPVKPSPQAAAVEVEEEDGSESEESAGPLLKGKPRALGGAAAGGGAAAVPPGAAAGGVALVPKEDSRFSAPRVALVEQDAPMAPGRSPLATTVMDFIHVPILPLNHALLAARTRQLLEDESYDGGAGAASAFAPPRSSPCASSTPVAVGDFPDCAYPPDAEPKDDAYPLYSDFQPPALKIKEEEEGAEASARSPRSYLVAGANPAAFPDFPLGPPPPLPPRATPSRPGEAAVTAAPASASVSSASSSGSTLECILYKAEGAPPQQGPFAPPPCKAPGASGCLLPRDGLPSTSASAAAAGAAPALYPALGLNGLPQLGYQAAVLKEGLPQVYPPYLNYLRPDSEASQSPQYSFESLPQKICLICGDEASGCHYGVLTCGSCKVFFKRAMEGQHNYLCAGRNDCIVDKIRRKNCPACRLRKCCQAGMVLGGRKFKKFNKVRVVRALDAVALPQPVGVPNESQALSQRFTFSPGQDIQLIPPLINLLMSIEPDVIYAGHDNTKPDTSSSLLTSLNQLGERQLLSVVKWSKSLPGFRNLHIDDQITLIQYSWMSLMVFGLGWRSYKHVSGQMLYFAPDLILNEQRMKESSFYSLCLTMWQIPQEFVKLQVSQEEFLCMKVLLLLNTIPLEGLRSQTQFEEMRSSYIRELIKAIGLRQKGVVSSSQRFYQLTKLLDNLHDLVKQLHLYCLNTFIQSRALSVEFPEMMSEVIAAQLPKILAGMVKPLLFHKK
Nuclear receptor subfamily 1 group I member 2 (Homo sapiens), sequence (O75469 whole entry, looked up): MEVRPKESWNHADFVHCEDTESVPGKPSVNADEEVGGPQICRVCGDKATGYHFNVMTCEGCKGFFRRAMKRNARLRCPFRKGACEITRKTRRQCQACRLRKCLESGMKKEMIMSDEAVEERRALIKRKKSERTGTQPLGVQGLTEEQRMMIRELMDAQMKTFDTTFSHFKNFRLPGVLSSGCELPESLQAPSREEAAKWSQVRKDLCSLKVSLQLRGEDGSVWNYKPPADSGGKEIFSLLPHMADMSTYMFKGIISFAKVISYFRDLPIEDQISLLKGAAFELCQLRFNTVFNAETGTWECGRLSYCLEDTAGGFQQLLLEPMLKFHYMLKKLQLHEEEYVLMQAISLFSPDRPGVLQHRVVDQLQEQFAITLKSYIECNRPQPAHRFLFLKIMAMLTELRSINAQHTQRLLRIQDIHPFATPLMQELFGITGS
Thyrotropin-releasing hormone receptor (Homo sapiens), sequence (P34981 whole entry, looked up): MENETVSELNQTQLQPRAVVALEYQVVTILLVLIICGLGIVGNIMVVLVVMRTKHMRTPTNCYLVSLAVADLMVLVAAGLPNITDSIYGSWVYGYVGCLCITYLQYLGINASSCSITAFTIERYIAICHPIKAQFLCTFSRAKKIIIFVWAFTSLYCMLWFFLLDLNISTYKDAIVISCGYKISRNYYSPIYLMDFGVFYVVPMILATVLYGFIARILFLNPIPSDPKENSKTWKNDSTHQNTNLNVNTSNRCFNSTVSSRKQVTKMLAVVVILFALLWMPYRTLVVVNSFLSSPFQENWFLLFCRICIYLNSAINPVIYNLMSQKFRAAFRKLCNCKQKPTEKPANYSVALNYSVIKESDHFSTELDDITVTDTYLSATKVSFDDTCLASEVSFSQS
Thyrotropin receptor (Homo sapiens), sequence (P16473 whole entry, looked up): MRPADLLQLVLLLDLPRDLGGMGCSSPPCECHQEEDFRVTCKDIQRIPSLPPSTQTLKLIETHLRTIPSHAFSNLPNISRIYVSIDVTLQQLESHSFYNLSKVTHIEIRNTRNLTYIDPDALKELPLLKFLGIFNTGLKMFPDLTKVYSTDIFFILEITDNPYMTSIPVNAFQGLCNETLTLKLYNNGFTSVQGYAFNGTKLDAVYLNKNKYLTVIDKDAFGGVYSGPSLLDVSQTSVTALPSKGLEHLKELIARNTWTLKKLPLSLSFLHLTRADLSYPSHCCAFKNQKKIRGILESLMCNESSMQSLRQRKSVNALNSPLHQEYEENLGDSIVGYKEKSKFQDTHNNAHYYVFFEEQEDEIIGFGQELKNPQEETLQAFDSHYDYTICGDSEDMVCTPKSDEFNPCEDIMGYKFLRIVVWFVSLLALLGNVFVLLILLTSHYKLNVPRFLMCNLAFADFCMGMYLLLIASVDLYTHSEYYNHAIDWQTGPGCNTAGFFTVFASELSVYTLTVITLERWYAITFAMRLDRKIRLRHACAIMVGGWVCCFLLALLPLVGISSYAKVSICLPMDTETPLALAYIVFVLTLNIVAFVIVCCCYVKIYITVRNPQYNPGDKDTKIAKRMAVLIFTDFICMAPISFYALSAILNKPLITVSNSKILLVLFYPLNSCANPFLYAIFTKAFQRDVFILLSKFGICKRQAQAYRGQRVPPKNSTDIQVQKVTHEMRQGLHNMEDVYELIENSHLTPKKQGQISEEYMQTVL
Nuclear receptor subfamily 1 group I member 2 (Rattus norvegicus), sequence (Q9R1A7 whole entry, looked up): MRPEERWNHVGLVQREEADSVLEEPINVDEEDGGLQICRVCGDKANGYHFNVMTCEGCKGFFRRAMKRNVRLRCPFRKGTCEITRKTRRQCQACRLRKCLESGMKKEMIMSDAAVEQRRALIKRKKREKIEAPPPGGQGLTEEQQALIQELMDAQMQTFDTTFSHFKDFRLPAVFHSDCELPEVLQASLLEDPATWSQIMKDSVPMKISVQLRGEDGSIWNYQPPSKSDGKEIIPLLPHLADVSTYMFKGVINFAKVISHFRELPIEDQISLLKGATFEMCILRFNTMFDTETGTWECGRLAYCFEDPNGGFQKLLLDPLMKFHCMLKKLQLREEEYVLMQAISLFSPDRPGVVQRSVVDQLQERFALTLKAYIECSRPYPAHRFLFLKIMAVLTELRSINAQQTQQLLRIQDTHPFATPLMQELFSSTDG

SMILES | Potency [1] | Potency [2] | Potency [3] | Potency [4] | Potency [5] | outcome [6] | outcome [7] | outcome [8] | Potency [9] | Potency [10] | Potency [11] | Potency [12] | Potency [13] | Potency [14] | Potency [15] | outcome [16] | outcome [17] | max activation [18] | Potency [19] | Potency [20]
C1CCN(CN2CCCCC2)CC1 | inactive | inactive | inactive | inactive | inactive | inactive | inactive | inactive | inactive | inactive | inactive | inactive | inactive | inactive |  |  |  |  |  | 
OCCc1ccncc1 | inactive | inactive | inactive | inactive | inactive |  | inactive | inactive |  | inactive | inactive | inactive | inactive | inactive | inactive | inactive | inactive |  |  | 
O=C(OC1C[C@H]2CC[C@@H](C1)[N+]21CCCC1)C(O)(c1ccccc1)c1ccccc1 (stereo not given in full) | inactive | inactive | inactive | inactive | inactive | inactive | inactive | inactive |  | inactive | inactive | inactive | inactive | inactive |  | inactive | inactive | -1.51% | inactive | inactive
CCc1ccc2c(c1)C(=O)c1ccccc1C2=O | inactive | inactive | inactive |  | inactive | inactive | inactive | inactive |  | inactive |  | inactive | inactive | 21.7 µM (active) | inactive | inactive | inactive |  |  | 
C/C(=C\C(C)CC(C)CC(C)C)C1CC(=O)OC1=O (stereo not given) | inactive | inactive | inactive |  |  | inactive | inactive | inactive | inactive | inactive | inactive |  | inactive | inactive |  | inactive | inactive |  |  | 
Cc1ccc(NC=O)c(C)c1 | inactive | inactive |  | inactive | inactive | inactive | inactive | inactive | inactive | inactive |  | inactive | inactive | inactive | inactive | inactive | inactive |  |  | 
CCCCCCCCNC | inactive | inactive |  | inactive | inactive | inactive | inactive | inactive |  | inactive | inactive | inactive |  | inactive | inactive | inactive |  |  |  | 
CCCCCCOC(=O)c1ccccc1 | inactive | inactive | inactive |  | 17.2 µM (active) | inactive | inactive | inactive |  |  | inactive |  | inactive | inactive | 15.4 µM (active) | inactive | inactive |  |  | 
O=C1CCCN1CCO | inactive | inactive | inactive |  |  | inactive | inactive | inactive | inactive | inactive | inactive | inactive | inactive | inactive |  | inactive | inactive |  |  | 
CCCCCCCCCC(C)C=O (stereo not given) | inactive | inactive |  | inactive | 43.3 µM (active) | inactive | inactive | inactive | inactive | inactive | inactive |  | inactive | 48.6 µM (active) | inactive | inactive |  |  |  | 
CCN(CCCCOC(=O)c1ccc(OC)c(OC)c1)C(C)Cc1ccc(OC)cc1 (stereo not given) | 29.8 µM (active) | inactive |  | inactive |  | inactive | inactive | inactive |  | inactive | inactive | inactive | inactive | inactive | inactive | inactive | inactive | 3.44% | inactive | inactive
